Among the data in PubChem BioAssay are composite z-score, composite Z-score and z-score values, retold here.

Activity calls are given as the source filed them.

One assay deals with Albumin (Bos taurus) (UniProt P02769). The assay is described as follows: bovine serum albumin binders on microarray, profiling panel, artefact control for SMM control protein annotation, biochemical, small-molecule microarray, Alexa647 label, 635/667 nm fluorescence (AID 1118).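 Further: score merges 667 nm emission intensity and signal-to-noise per printed compound spot.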 The conditions noted are these: BSA-A647 binding, fluorescence 635 nm, higher = more signal.
Assay [1] is described as follows: small-molecule microarray binders of probe aXIP, primary screen, biochemical, NeuroSMM set, 635/667 nm fluorescence (AID 1119).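 Further: probe is the protein aXip251-270 applied at 1 µg/mL to compound-printed slides; binding of probe to printed compounds measured as 667 nm fluorescence plus signal to noise.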 The conditions noted are these: higher = more signal, called active from +8 up or from −8 down.
Assay [2] can be described thus: small-molecule binders of probe aNOTCH3, primary screen, biochemical, small-molecule microarray, 635/667 nm fluorescence (AID 1120).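 Further: probe is a biotin-tagged antibody raised against NOTCH3 rather than NOTCH3 protein; score merges spot fluorescence near 667 nm with spot signal to noise.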 The conditions noted are these: higher = more signal.
Assay [3] in a line: small-molecule binders of probe aNOTCH2, primary screen, biochemical, small-molecule microarray, 635/667 nm fluorescence (AID 1121).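 Further: score merges feature fluorescence read at 667 nm with its signal to noise.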 The conditions noted are these: higher = more signal.
Assay [4] has as its target Carbonic anhydrase 2 (Homo sapiens) (UniProt P00918). The assay is described as follows: CAII small-molecule binders, profiling panel, biochemical, small-molecule microarray, Alexa647-labelled CAII (AID 1122). The conditions noted are these: CAII-A647 binding fluorescence, higher = more signal.
A short description of assay [5]: COS7 lysate on small-molecule microarray, probe aHis, 635 nm (AID 1123).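 Further: z-score combines 667nm fluorescence intensity with signal-to-noise per printed compound spot.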 The conditions noted are these: COS7 cell lysate, fluorescence, higher = more signal.
The nature of assay [6]: compound binding in COS7 lysate, probe aLAP1, primary screen, cell lysate, small-molecule microarray (AID 1124).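 Further: lysate comes from COS7 cells expressing LAP1 and is applied at 0.3 µg/mL; score merges spot fluorescence near 667 nm with signal-to-noise over triplicate slides.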 The conditions noted are these: probe aLAP1, fluorescence, higher = more signal.
The next assay concerns Sam68 (KHDRBS1). Put plainly: Sam68 small-molecule binders, primary screen, biochemical, small-molecule microarray, 635 nm fluorescence (AID 1125).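 Further: score merges 667 nm channel intensity with signal to noise over triplicate slides.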 The conditions noted are these: small-molecule microarray binding, higher = more signal.
Assay [7] has as its system Chordin-like protein 2 (CHRDL2). The assay is described as follows: CHRDL2 small-molecule binders, primary screen, biochemical, small-molecule microarray, 635 nm fluorescence (AID 1126).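 Further: printed compound slides probed with Chrdl2 protein at 4 µg/mL for 1 h at 4 C; score merges 667 nm emission intensity with signal to noise over three replicate slides.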 The conditions noted are these: small-molecule microarray binding, fluorescence 635 nm; higher = more signal.
Assay [8] deals with Concanavalin-A (Canavalia ensiformis) (UniProt P02866). Put plainly: ConA small-molecule binders, primary screen, artefact control for SMM control protein annotation, biochemical, small-molecule microarray, Alexa647 label, 635 nm (AID 1127).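 Further: z combines 667 nm emission intensity with signal-to-noise across three replicate slides.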 The conditions noted are these: ConA-A647 binding fluorescence, higher = more signal.
Assay [9] is described as follows: anti-His antibody binders, primary screen, artefact control for SMM control protein annotation, biochemical, small-molecule microarray, 635 nm fluorescence (AID 1128).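 Further: score merges feature fluorescence with signal-to-noise for each printed compound spot.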 The conditions noted are these: anti-His Alexa647 antibody binding, higher = more signal.
For assay [10], the system named is Human papillomavirus type 1a E7 protein (residues 1-88). Put plainly: HPV1a E7 small-molecule binders, primary screen, biochemical, small-molecule microarray, residues 1-88, 635 nm (AID 1129). The conditions noted are these: small-molecule microarray binding, fluorescence 635 nm; higher = more signal.
Assay [11] concerns the target Focal adhesion kinase 1 (Homo sapiens) (UniProt Q05397). Put plainly: small-molecule microarray binders of FAK, primary screen, biochemical, 635/667 nm fluorescence, BSA, DTT (AID 1130).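 Further: composite of spot emission at 667 nm and signal to noise over triplicate slides.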 The conditions noted are these: PTK2 binding, 635 nm fluorescence, higher = more signal.
Assay [12] has as its system Fibrinogen (Alexa647-labelled). The assay is described as follows: fibrinogen binders on compound microarrays, profiling panel, artefact control for SMM control-protein annotation, biochemical, small-molecule microarray, 635/667 nm fluorescence (AID 1131).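 Further: z-score merges 667 nm fluorescence with per-spot signal-to-noise over triplicate slides.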 The conditions noted are these: fibrinogen-A647 binding fluorescence, higher = more signal.
Assay [13] deals with Follistatin (Homo sapiens) (UniProt P19883). Put plainly: follistatin binders on small-molecule microarrays, primary screen, biochemical, small-molecule microarray, 635/667 nm fluorescence (AID 1132). The conditions noted are these: FST binding, 635 nm fluorescence, higher = more signal.
Assay [14] addresses Fibroblast growth factor 2 (Homo sapiens) (UniProt P09038). The assay is described as follows: FGF2 binders on small-molecule microarrays, primary screen, biochemical, small-molecule microarray, 635/667 nm fluorescence (AID 1133). The conditions noted are these: small-molecule microarray binding, FGF2, fluorescence 635/667; higher = more signal.
Assay [15] in a line: mitochondrial membrane potential change in A549 cells, profiling panel, cell-based, JC-1 fluorescence, basal, 24 h, 100 nL (AID 1138).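 Further: A549 lung adenocarcinoma cells under basal conditions with no added stimulus; test concentration not given here.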 The conditions noted are these: higher = more signal.
The subject of a further assay is Lefty1. Put plainly: Lefty1 binders on small-molecule microarrays, primary screen, biochemical, small-molecule microarray, 635/667 nm fluorescence (AID 1139). The conditions noted are these: small-molecule microarray binding, fluorescence 635/667; higher = more signal.
The test system of assay [16] is wheat germ agglutinin (Triticum aestivum), Alexa647-labelled. The assay is described as follows: wheat germ agglutinin binders on compound microarrays, profiling panel, artefact control for SMM control-protein annotation, biochemical, small-molecule microarray, 635/667 nm fluorescence (AID 1140).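 Further: score merges 667 nm feature emission with signal to noise over triplicate slides.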 The conditions noted are these: WGA-A647 binding, 635 nm fluorescence, higher = more signal.

The target of assay [17] is Luciferin 4-monooxygenase (Photinus pyralis) (UniProt P08659). Put plainly: firefly luciferase enzyme inhibitors, primary screen, biochemical, luminescence, purified enzyme, 2006 set (AID 1141).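 Further: cell-free assay with purified firefly luciferase at 100 ng per well in PBS; test concentration not given here.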 The conditions noted are these: SteadyGlo luminescence, 30 min, higher = more signal, called active from +8 up or from −8 down.
Chain of Luciferin 4-monooxygenase (Photinus pyralis) (P08659 whole entry, looked up): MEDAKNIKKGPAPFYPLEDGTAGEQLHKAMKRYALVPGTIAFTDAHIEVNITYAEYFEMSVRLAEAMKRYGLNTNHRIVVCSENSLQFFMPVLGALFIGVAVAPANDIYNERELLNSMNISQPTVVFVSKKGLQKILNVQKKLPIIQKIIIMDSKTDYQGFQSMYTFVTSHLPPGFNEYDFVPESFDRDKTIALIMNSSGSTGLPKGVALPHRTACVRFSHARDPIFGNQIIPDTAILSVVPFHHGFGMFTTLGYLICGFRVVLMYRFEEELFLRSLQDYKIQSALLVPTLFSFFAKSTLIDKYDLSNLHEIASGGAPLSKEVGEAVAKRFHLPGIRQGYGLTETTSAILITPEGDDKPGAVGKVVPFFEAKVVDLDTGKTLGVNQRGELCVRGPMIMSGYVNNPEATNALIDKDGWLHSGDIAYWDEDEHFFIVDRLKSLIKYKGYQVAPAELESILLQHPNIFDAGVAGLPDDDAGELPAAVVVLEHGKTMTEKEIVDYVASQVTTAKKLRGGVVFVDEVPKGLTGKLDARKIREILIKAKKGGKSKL

Chain of Focal adhesion kinase 1 (Homo sapiens) (Q05397 whole entry, looked up): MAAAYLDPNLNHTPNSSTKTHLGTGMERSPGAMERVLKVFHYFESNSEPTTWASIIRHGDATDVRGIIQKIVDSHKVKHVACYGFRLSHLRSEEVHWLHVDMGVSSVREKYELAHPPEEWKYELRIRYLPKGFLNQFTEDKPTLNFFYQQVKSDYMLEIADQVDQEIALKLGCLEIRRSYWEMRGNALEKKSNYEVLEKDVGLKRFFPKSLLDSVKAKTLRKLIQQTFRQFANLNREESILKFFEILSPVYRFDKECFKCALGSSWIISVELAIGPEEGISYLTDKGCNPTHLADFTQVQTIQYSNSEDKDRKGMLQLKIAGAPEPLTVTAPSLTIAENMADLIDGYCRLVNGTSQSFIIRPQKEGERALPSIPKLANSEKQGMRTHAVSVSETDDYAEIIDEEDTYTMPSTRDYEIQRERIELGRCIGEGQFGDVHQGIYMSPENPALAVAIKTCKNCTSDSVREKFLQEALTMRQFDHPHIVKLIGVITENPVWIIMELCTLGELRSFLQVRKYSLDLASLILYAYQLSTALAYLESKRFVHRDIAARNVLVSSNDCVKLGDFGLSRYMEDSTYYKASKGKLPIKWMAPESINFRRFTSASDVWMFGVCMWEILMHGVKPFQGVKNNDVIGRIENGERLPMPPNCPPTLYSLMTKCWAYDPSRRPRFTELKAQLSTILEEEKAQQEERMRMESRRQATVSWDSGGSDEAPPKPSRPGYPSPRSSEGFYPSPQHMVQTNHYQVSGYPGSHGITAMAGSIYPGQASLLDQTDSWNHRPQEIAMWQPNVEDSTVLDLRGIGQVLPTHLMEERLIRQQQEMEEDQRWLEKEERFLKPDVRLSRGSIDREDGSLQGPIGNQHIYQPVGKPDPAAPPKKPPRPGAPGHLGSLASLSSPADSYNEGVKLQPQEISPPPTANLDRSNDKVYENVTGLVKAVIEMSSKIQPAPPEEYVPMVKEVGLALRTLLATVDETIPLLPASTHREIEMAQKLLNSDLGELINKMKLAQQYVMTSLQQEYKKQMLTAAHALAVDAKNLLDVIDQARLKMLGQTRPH
Chain of Follistatin (Homo sapiens) (P19883 whole entry, looked up): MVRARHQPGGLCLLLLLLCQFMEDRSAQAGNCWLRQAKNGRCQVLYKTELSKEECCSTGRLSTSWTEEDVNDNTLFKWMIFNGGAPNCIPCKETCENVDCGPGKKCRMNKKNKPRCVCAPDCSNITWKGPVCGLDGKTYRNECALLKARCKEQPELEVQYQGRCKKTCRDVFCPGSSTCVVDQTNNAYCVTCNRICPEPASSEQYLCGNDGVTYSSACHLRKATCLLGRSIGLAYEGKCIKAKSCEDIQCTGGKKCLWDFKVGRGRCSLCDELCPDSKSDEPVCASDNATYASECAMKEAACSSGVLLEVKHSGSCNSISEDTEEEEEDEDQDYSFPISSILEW
Chain of Concanavalin-A (Canavalia ensiformis) (P02866 whole entry, looked up): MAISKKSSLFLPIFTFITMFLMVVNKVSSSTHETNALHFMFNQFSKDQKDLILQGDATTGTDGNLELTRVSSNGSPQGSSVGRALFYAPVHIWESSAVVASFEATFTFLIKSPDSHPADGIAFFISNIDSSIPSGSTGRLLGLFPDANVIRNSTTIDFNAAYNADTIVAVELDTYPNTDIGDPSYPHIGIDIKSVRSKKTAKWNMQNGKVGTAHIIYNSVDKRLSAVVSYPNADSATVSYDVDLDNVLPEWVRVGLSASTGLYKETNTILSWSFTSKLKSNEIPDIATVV
Chain of Albumin (Bos taurus) (P02769 whole entry, looked up): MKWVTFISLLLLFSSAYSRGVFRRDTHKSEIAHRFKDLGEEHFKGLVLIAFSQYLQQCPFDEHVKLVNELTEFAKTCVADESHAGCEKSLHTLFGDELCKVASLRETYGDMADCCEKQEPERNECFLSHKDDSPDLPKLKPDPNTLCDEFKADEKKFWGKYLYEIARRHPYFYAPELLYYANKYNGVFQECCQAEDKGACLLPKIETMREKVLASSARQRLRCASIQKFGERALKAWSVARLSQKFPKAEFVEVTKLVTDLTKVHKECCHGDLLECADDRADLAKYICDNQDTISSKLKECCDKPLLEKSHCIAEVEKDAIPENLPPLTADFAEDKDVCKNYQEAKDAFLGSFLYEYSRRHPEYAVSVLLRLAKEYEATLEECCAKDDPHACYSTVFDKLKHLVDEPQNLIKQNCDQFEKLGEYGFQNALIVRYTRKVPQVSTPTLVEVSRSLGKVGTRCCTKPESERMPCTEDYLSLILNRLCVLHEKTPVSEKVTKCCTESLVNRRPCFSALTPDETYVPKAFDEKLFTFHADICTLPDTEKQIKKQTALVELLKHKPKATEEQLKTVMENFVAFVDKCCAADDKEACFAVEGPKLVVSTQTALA
Chain of Fibroblast growth factor 2 (Homo sapiens) (P09038 whole entry, looked up): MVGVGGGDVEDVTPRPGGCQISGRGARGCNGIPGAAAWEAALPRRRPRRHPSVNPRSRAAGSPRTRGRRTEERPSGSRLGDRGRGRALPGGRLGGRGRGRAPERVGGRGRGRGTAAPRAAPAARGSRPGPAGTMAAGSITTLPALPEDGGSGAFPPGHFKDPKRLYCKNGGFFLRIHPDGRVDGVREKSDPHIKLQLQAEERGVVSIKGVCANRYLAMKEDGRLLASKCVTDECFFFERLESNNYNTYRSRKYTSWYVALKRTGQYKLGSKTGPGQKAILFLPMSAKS

Regarding `CCOC(=O)C1=CCC(c2cccc3ccccc23)N(S(=O)(=O)c2ccc(C)cc2)C1` (stereo not given), the composite z-score was 0.816 with Albumin (Bos taurus); 0.056 in assay [2]; -0.0731 in assay [3]; 0.401 in assay [4]; 1.41 in assay [5]; 0.117 in assay [6]. In addition, the composite z-score came to 1.12 in the assay on Sam68 (KHDRBS1); 0.341 in [7]; 1.08 in assay [8]; 0.206 in assay [9]; 1.17 in [10]; 1.02 in assay [11]. Besides, the composite z-score is 0.928 in assay [12]; 0.825 in assay [13]; -0.509 in [14]; 0.052 with Lefty1; 0.697 in assay [16]. Besides, the composite Z-score in assay [1] is 0.494 (inactive). Also, the z-score in [15] was 2.43; in [17], 1.72 (inactive).
On to `CC[C@@H]1C=C(C(=O)O)[C@H](c2ccccc2)N1S(=O)(=O)c1ccc([N+](=O)[O-])cc1`, for which the composite z-score with Albumin (Bos taurus) is 0.938; in assay [2], 0.0793; in assay [3] it was -0.0983; in assay [4], 0.514; in [5], 2.43; in assay [6], 0.612. The composite z-score in the assay with Sam68 (KHDRBS1) was 1.04; in [7], -0.812; in assay [8], 0.942; in [9] it was 1.34; in assay [10] it was 1.24; in [11], 0.783. Further, the composite z-score is -0.368 in [12]; 0.221 in [13]; -0.715 in assay [14]; -0.177 in the assay with Lefty1; 1.01 in assay [16]. Further, in [1], the composite Z-score was 0.0692 (inactive). Besides, the z-score was -0.506 in assay [15] and 0.631 (inactive) in [17].
Take `COC(=O)[C@H]1[C@@H]2COc3ccccc3[C@H]2N[C@H]1C(=O)OC`: the composite z-score in the assay with Albumin (Bos taurus) is 0.235; in [2], -0.0351; in [3] it was -0.135; in assay [4], 0.414; in assay [5] it was 0.476; in assay [6] it was 0.315. Also, the composite z-score with Sam68 (KHDRBS1) is 0.429; in [7], 0.122; in assay [8] it was 0.548; in assay [9], -0.0432; in assay [10], 0.0902; in [11], 0.404. The composite z-score in assay [12] came out at 0.428; in assay [13], 0.214; in assay [14] it was 0.446; in the assay with Lefty1, 0.171; in [16], 0.274. Further, in [1], the composite Z-score was 0.0807 (inactive). Further, the values for the z-score in [15] and in assay [17] were 0.603 and -1.37 (inactive), respectively.
For the compound `CCCCCCc1nc(C2CC2)c(C)c2c1[Si](C(C)C)(C(C)C)OC2`, the composite z-score with Albumin (Bos taurus) was -1.57; in assay [2], -0.0647; in assay [3], -0.0942; in assay [4], -0.364; in assay [5], -0.641; in assay [6], -0.35. In addition, the composite z-score is -1.28 in the assay with Sam68 (KHDRBS1); 0.63 in assay [7]; -0.693 in [8]; -0.095 in assay [9]; -1.51 in [10]; -0.695 in assay [11]. Further, the composite z-score in assay [12] was -0.687; in assay [13] it was -0.0256; in [14], -0.0723; in the assay on Lefty1, -0.238; in assay [16], -0.982. The composite Z-score in assay [1] is 0.485 (inactive). Also, the figures for the z-score in assay [15] and in [17] were -0.451 and -0.441 (inactive), respectively.
For `COc1ccc([C@H]2C[C@H]3C(Br)=C[C@]2(OC)C(=O)[C@]32CO2)cc1`, the composite z-score with Albumin (Bos taurus) is 0.504; in assay [2], -0.0918; in assay [3], -0.161; in assay [4] it was 0.545; in assay [5], -0.332; in [6], 0.542. The composite z-score in the assay with Sam68 (KHDRBS1) is -0.72; in assay [7], 0.388; in [8], 0.0428; in [9], 1.2; in [10], 0.0022; in assay [11], -0.458. Also, the composite z-score in assay [12] was -0.278; in assay [13] it was 0.276; in [14], 1.2; in the assay on Lefty1, -0.1; in assay [16] it was -0.06. In [1], the composite Z-score was -0.145 (inactive). Also, the z-score in assay [15] was -1.02; in assay [17] it was 0.909 (inactive).
